Compounds without any hit were thinned out: in the full panel of roughly 83,000, 20% have a hit.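 48-hour exposure, single concentration, 96-well plates; percent growth endpoint where 0 means no net growth. Active: below 10.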 Unmarked numbers belong to inactive results. The source made the active and inactive calls.
Experiments:
Assay in all cases: NCI-60 one-dose screen, 48 h (100 = growth as untreated, 0 = no growth, -100 = all killed)
Conditions in all cases: 10 µM unless noted
[1] = test system: SK-MEL-2 melanoma
[2] = test system: EKVX NSCLC
[3] = test system: SN12C renal
[4] = test system: UO-31 renal
[5] = test system: TK-10 renal
[6] = test system: ACHN renal
[7] = test system: CAKI-1 renal
[8] = test system: A498 renal
[9] = test system: MOLT-4 leukemia
[10] = test system: CCRF-CEM leukemia

| Structure (SMILES) | growth [1] | growth [2] | growth [3] | growth [4] | growth [5] | growth [6] | growth [7] | growth [8] | growth [9] | growth [10] |
| --- | --- | --- | --- | --- | --- | --- | --- | --- | --- | --- |
| COc1cccc2cc(-c3cc4ccccc4[nH]3)/c(=N/C(=S)Nc3ccccc3)oc12 | 91.5% | 87.3% | 80.6% | 81.5% | 102% | 41.2% | 41% | 92.4% | 105% | – |
| Cc1oc2nc[nH]c(=O)c2c1C(=O)/C=C/c1ccc(Cl)cc1 | 55.7% | 62% | 25.4% | 37.9% | 32.3% | 27.2% | 26.1% | 62.4% | 40.7% | – |
| O=S(=O)(NCCCNc1cc(-c2cn(-c3ccccc3)nc2-c2cccc(O)c2)ccn1)c1ccc(Br)cc1 | -5.21% (active) | 30.5% | 16.5% | 3.1% (active) | 32.2% | 10.2% | 13% | 25.2% | -5.44% (active) | 12.2% |
| Cc1ccc(S(=O)(=O)OCC(=O)Nc2ccc(C(=O)O)c(O)c2)cc1 | 39.5% | 103% | 105% | 53% | 118% | 102% | 102% | 99.3% | 57.1% | 83.5% |
| O=C1CCC/C=C\C[C@H]2C=CC(=O)/C2=C/C[C@H](C/C=C\CC(F)(F)F)O1 | -20.9% (active) | -17.7% (active) | -6.43% (active) | -93% (active) | -33.6% (active) | -84.8% (active) | 16% | -75.2% (active) | -0.696% (active) | -5.64% (active) |
| COc1ccc(N=C2NN=C(c3ccc(F)cc3)CS2)cc1OC | 66.4% | 99% | 98.1% | 44.2% | 89.8% | 93.7% | 84.9% | 86.1% | 73.4% | 81.8% |
| COc1ccc(/C=C/C(=O)/C=C/c2cc3ccc(Cl)cc3[nH]c2=O)cc1 | 94% | 84.7% | 85.7% | 75.7% | 124% | 88.6% | 93.2% | 92.7% | 65.3% | 56.8% |
| O=C1NC(Cc2c[nH]c3ccccc23)C(=O)N1Cc1ccc(Cl)cc1 (configuration not stated) | 66.3% | 103% | 99.7% | 76% | 135% | 95% | 86.9% | 78.9% | 85.4% | 70.1% |
| Nc1ccc(S(=O)(=O)c2ccc(Cl)cc2)cc1 | 98.4% | 94.7% | 95.3% | 86.4% | 96.4% | 97.1% | 93.6% | 108% | 103% | 111% |
| C=C1C(=O)O[C@H]2[C@H]1CC/C(COC(=O)NCc1ccc(OC)cc1)=C\CC[C@@]1(C)O[C@@H]21 | 53.4% | 75.9% | 32.8% | 18.4% | 31.2% | 4.28% (active) | 15% | 89.4% | 24.2% | 3.72% (active) |
| O=C1NCC(c2cc3ccccc3[nH]c2=O)Nc2ccccc21 (configuration not stated) | 100% | 106% | 99.7% | 76.8% | 87.8% | 99.7% | 88.1% | 104% | 111% | 110% |
| COc1cc(/C=C/C(=O)c2ccccc2O)ccc1OCCCOc1cc2c(cc1OC)C(=O)N1CCC[C@H]1C=N2 | -61.1% (active) | 19.7% | 6.22% (active) | -54.5% (active) | -27.9% (active) | -13.8% (active) | -35.3% (active) | -68.4% (active) | -11.2% (active) | 5.24% (active) |
| CCCCCCCC/C=C\CCCCCCCCOc1ccccc1CCOP(=O)(O)OCC[N+](C)(C)C | 84.6% | 91.7% | 70.1% | 65% | 1.11% (active) | 80.6% | 26.9% | 82.7% | 11.5% | – |
| COc1cc(C(=O)N2CCN(C(=O)c3ccco3)CC2)c(N)cc1OCc1ccccc1 | 77.6% | 94.6% | 101% | 41.9% | 107% | 99.6% | 105% | 105% | 95.4% | 86.4% |
| O=C(c1ccccc1)C(Cl)C(Cl)c1ccccc1 (configuration not stated) | 96.3% | 79% | -13.9% (active) | -50.5% (active) | -8.89% (active) | -71.5% (active) | 38% | 103% | 25.9% | 5.75% (active) |
| COc1cccc2cc(-c3cc4ccccc4[nH]3)c(=NC(=O)c3ccc(Cl)cc3)oc12 | 83.3% | 77.9% | 83.8% | 58.4% | 96.6% | 51.5% | 53.8% | 64.9% | 61.5% | – |
| C#CCN1C(=O)/C(=c2\sc3n(c2=O)C2C(NN=3)N(CC)C(=O)N2CC)c2ccccc21 (configuration not stated) | 45.1% | 64.9% | 32.4% | 40.1% | 39.7% | 19.8% | 23.5% | -33.8% (active) | 20.9% | – |
| COc1cc(C2CC(c3c(C)[n+]([O-])c4ccccc4[n+]3[O-])=NN2)cc(OC)c1OC (configuration not stated) | 96.4% | 123% | 94.4% | 94.6% | 122% | 103% | 106% | 97.5% | 94.4% | 87.5% |
| CCN1C(=O)N(CC)C2Nn3c(s/c(=C4\C(=O)N(C5CCCC5)c5ccccc54)c3=O)=NC21 (configuration not stated) | 75.9% | 59.7% | 70.6% | 51.7% | 88.1% | 59.2% | 32.6% | 30.8% | 84.4% | – |
| CCN1C(=S)N(CC)C2Nn3c(s/c(=C4\C(=O)N(C)c5ccccc54)c3=O)=NC21 (configuration not stated) | 70.4% | 54.6% | 51.3% | 37.2% | 96.9% | 52.5% | 30.8% | -8.5% (active) | 61.8% | – |
| C=CCOc1ccc(/C(O)=C2\C(=O)C(=O)N(c3nccs3)C2c2ccccc2F)cc1 (configuration not stated) | 54% | 133% | 103% | 110% | 89.1% | 79.4% | 98.7% | 73.8% | 98.3% | 131% |
| C=C1C(=O)O[C@H]2[C@H]1CC/C(COC(=O)NCCc1ccc(Br)cc1)=C\CC[C@@]1(C)O[C@@H]21 | 57.8% | 57.3% | 16.8% | -20.5% (active) | 25.9% | -60.1% (active) | 22.6% | 79.1% | -19.1% (active) | 4% (active) |
| O=C(c1c[nH]c2ccccc12)C(Sc1nc2ccccc2c(=O)[nH]1)c1ccccc1 (configuration not stated) | 72.2% | 91.2% | 98.5% | 81.8% | 97.6% | 97.9% | 108% | 106% | 99.8% | 99.8% |
| Cc1cccc2cc(/C=C/C(=O)/C=C/c3ccc(Cl)cc3)c(=O)[nH]c12 | 91% | 62.5% | 47.6% | 69.7% | 105% | 60.5% | 91.1% | 63.1% | 32.4% | 14.7% |
| COC(=O)c1ccc(C)cc1 | 106% | 98.3% | 107% | 101% | -16.3% (active) | 116% | 97% | 79.9% | 103% | 101% |
| O=C(CNC(=O)c1cccc2ccccc12)Nc1ccccc1Oc1ccccc1 | 34.8% | 26.3% | 21.8% | 33.8% | 19.8% | 29.9% | 31.6% | -14.9% (active) | 24.2% | 18.3% |
| CCN1C(=O)/C(=c2\sc3n(c2=O)C2C(NN=3)N(CC)C(=S)N2CC)c2ccccc21 (configuration not stated) | 102% | 96.9% | 99.4% | 81.2% | 133% | 100% | 76% | 91.5% | 103% | – |
| O=S(=O)(NCCCNc1cc(-c2cn(-c3ccccc3)nc2-c2cccc(O)c2)ccn1)c1cccc2ccccc12 | 62.4% | 37.5% | 51.4% | 20.6% | 66.3% | 29.8% | 28.7% | 43.6% | 13.6% | 26% |

Source: PubChem BioAssay (NCI)
